Data published in PubChem BioAssay (NCATS).
Results filed as inconclusive are left out. Activity calls are given as the source filed them. Calls come from the whole dose curve; as a rule, active = well fitted cell-killing curve with a large enough effect; inconclusive = small, poorly fitted or top-dose-only effect, or effect the other way; inactive = no such curve, though single readings can be large or run the other way.
Potency is the fitted concentration of half-maximal effect.

Test: Viability qHTS for spleen associated tyrosine kinase inhibitor (SYKi) drug resistant MV4-11 cells (AID 1963824); note: nearly all actives have a fitted effect of over 35% in size
Details: SYKi-resistant MV4-11 viability, CellTiter-Glo, 72 h; series mostly up to 45 µM
Procedure, shortened: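 CellTiter-Glo luminescence, read 10 min after reagent addition, reports viability after a 72 hr compound exposure. Cells are an MV4-11 line made resistant to SYK inhibition, seeded at 500 per well onto compound-containing plates.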
For `CC1(C)O[C@H]2CC(=O)OC[C@@]23C1=C(O)C(=O)[C@]1(C)C3CC[C@@]2(C)[C@H](c3ccoc3)OC(=O)[C@H]3O[C@]321` (stereo partly drawn), the Potency was “inactive”. For `O=C1NC(=O)/C(=C\c2ccc3c(c2)OC(F)(F)O3)S1`, the Potency was 14.6 µM (active). With `CC(C)(C)c1ccc(-c2nc3c(N4CCN(Cc5ccc6nccnc6c5)CC4)cccc3[nH]2)cc1` the Potency was 8.2 µM (active). In the case of `COc1ccc2cc(C(C)C(=O)Oc3ccc(C(N)=S)cc3)ccc2c1` (stereo not drawn), the Potency is reported as “inactive”. For `COC1C(=O)CCC2(CO2)C1(O)C1(C)OC1CC=C(C)C` (stereo not drawn), the Potency was “inactive”. With `Cc1ncsc1-c1ccc([C@H](C)NC(=O)[C@@H]2C[C@@H](O)CN2C(=O)[C@@H](NC(=O)COCCCOCCNC(=O)C[C@@H]2N=C(c3ccc(Cl)cc3)c3c(sc(C)c3C)-n3c(C)nnc32)C(C)(C)C)cc1` the Potency was 0.0023 µM (active). In the case of `COc1ccc2cc1Oc1ccc(cc1)CC1c3cc(c(OC)cc3CCN1C)Oc1c(OC)c(OC)c(OC)c3c1C(C2)N(C)CC3` (stereo not drawn), the Potency is reported as 10 µM (active). With `Cc1cc(F)c(Nc2ncnc3cc(OCc4ccccc4)ccc23)cc1O` the Potency was 14.6 µM (active). For `COc1c(-c2ccc3cc(NS(C)(=O)=O)ccc3c2)cc(-n2ccc(=O)[nH]c2=O)cc1C(C)(C)C`, the Potency was 16.4 µM (active). In the case of `N[C@H]1Cc2ccccc2N(O)C1=O`, the Potency is reported as “inactive”. With `CCc1cc2c(cc1CC)CC(NCC(O)c1ccc(O)c3[nH]c(=O)ccc13)C2` (stereo not drawn) the Potency was 13 µM (active). For `COc1cc(C[C@H]2C(=O)OC[C@@H]2Cc2ccc(OC)c(OC)c2)ccc1O`, the Potency was 0.255 µM (active). In the case of `C/C=C/C=C/[C@@H]1O[C@](O)([C@H](CC)C(=O)NC/C=C/C=C(\C)[C@@H](OC)[C@@H](C)C2OC(/C=C/C=C/C=C(\C)C(=O)c3c(O)cc[nH]c3=O)[C@H](O)[C@@H]2O)[C@H](O)[C@H](O)C1(C)C` (stereo partly drawn), the Potency is reported as 0.243 µM (active).
